Screens as filed in PubChem.
This is a sample that favours compounds with a hit; in the whole collection about 10% have one here.
Pf growth 96h: P. falciparum growth inhibition at 96 hours. hit rate 6.9% among 320,000. P. falciparum luciferase reporter growth, 96 h. Potency, µM (titrated, usually from 28.7 µM), inactives show top-dose activity change, negative = inhibition, actives largely listed as inhibitors. AID 504834; note: % is set by controls: 0 for no effect and ±100 for the full control effect
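P. falciparum expressing integrated firefly luciferase, in erythrocytes at 2% hematocrit, 0.05% parasitemia, incubated with compounds 96 h at 37 C, 5% CO2. Growth inhibition read as loss of luminescence; two-generation exposure targets delayed-death apicoplast inhibitors.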
Pf growth 48h: inhibits P. falciparum growth in the first generation, 48 h; P. falciparum luciferase growth in erythrocytes, 48 h; hit rate 5.9% among 310,000; Potency, µM (series often up to 28.7 µM), inactives show at the highest dose activity change, negative = inhibition, actives largely listed as inhibitors; AID 504832; note: % is set by controls: 0 for no effect and ±100 for the full control effect
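First compound was added to culture medium, then infected red cells at 0.1% parasitemia and 2% hematocrit (final). After incubation at 37 C under 5% CO2, luciferase detection reagent was dispensed and light output recorded.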
SARS PLpro yeast: SARS-CoV PLP inhibition in yeast; Potency, µM (titrated, usually from 32.9 µM), inactives show at the top dose activity, positive = growth rescue, actives largely listed as activators; hit rate 0.19% among 330,000; AID 485353; S. cerevisiae expressing SARS-CoV PLpro, growth rescue; calls by dose curve; note: 0% is about no effect; nearly all actives have a fitted effect of over 55% in size
NS1 function inh: inhibitors of influenza NS1 protein function. Potency, µM (series often up to 46.1 µM), without a hit: top-dose activity, positive = more growth. hit rate 0.4% among 270,000; calls by dose curve; note: actives are rising curves; nearly all actives have a fitted effect of over 50% in size
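Read-out: OD600 growth recovery of NS1-expressing budding yeast. Cells grown overnight at 30C in -URA glucose medium, washed, resuspended and diluted 1:100 in 2% galactose assay medium, pH 6.0. Same strain lacking NS1 served as positive control.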
Starred values were filed as active, the others as inactive; ? = inconclusive; . = no result shown; [ ] = dose if it differs, or a comment. Unless noted, calls come from the whole dose curve; as a rule, active = well fitted inhibition curve with a large enough effect; inconclusive = small, poorly fitted or top-dose-only effect, or another doubt; inactive = no such curve, though single readings can be large or run the other way. Potency is the fitted concentration of half-maximal effect.

SMILES	Pf growth 96h	Pf growth 48h	SARS PLpro yeast	NS1 function inh
O=C(O)Cc1c[nH]c2ccc(F)cc12	.	.	.	-4%
COc1ccc(CN2CCC(C(=O)Nc3ccc(Oc4cccnc4)cc3)CC2)c(C)c1C	29%	7.4µM*	2%	-4%
COc1ccc(C([O-])=Nc2ccc[n+](-c3nc4ccccc4nc3NS(=O)(=O)c3ccccc3)c2)cc1	13µM*	2.6µM*	1%	16%
O=C(CCN1CCCCC1)N1CCc2c([nH]c3ccccc23)[C@H]1c1cccnc1	.	.	.	-5%
Cc1nc2c3ccccc3nc(NNC(=O)CCC(=O)NC3CCCC3)n2n1	359%	5%	3%	.
CCOC(=O)C1CCCN(c2c(NCCN(CC)c3ccccc3)c(=O)c2=O)C1 (stereo not drawn)	-29%	10µM*	4%	3%
O=C(Nc1ccc(Oc2ccccc2)cc1)c1ccc(Cn2c(=O)[nH]c3ccsc3c2=O)cc1	13µM*	18%	-3%	-28%
COc1ccc(-c2csc3nc(C)nc(N4CCCCC4)c23)cc1OC	4.7µM*	?	-3%	.
CCOc1ccc(/C=N/NC(=O)CN2CCCCC2)cc1OCC	-22%	?	-2%	-8%
CSc1ncccc1C(=O)N1CCCC(N2CCN(c3ccccc3F)CC2)C1 (stereo not drawn)	?	67%	?	7%
CC(c1ccccc1F)n1cc(C(=O)NCc2ccncc2)nn1 (stereo not drawn)	0.52µM*	-2%	0%	-4%
CC1CCCC(C)N1CCNC(=O)CCc1nnc2n(Cc3ccccc3)c(=O)c3ccccc3n12 (stereo not drawn)	12µM*	?	-1%	3%
Cc1nn(C(=O)c2cc([N+](=O)[O-])ccc2Cl)c(C)c1Br	10%	42%	0%	0%
COc1ccc(-c2nn(-c3ccccc3)cc2C(N)=O)cc1OC	15µM*	42%	1%	9%
Clc1cccc(CN2CCN(Cc3ccco3)CC2)c1	16%	5%	0%	1%
Cc1ccc(OCC(=O)Nc2cc(-c3nn4c(C)nnc4s3)ccc2C)cc1	7.4µM*	?	-1%	-1%
COc1ccc(-c2cnnc(N/N=C/c3ccc(O)c(O)c3)n2)cc1	63%	1.7µM*	28%	3%
CCOC(=O)Cc1c(C)[nH]c(=S)[nH]c1=O	-29%	1.3µM*	3%	0%
CC1(c2ccccc2)CC(c2ccccc2)=Nc2nonc2N1 (stereo not drawn)	?	1.5µM*	-2%	7%
COc1ccc(C(=O)NNC(=O)COc2ccc(Cl)cc2)c(OC)c1	?	-12%	3%	-2%
COc1ccc(N2CC(C(=O)NCc3nnnn3-c3ccc(C)c(C)c3)CC2=O)cc1 (stereo not drawn)	?	6%	2%	-10%
CCN(CC)S(=O)(=O)c1ccc(N2CCN(c3ccccc3O)CC2)nc1	13µM*	?	-4%	-37%
Nc1ccc2nc(COc3ccccc3)[nH]c2c1	7.4µM*	49%	-6%	-6%
O=C(Nc1ccccc1N1CCCC1)c1ccc(Br)o1	-12%	-25%	-14%	-6%[9.22 µM]
COc1ccc(C(=O)NC2CCCCCC2)cc1S(=O)(=O)N1CCCc2ccccc21	10µM*	.	0%	6%
SMILES	Pf growth 96h	Pf growth 48h	SARS PLpro yeast	NS1 function inh
CCC(Sc1nc(C)cc(C)n1)C(=O)Nc1nccs1 (stereo not drawn)	13µM*	?	7%	3%
COc1cc2c(cc1OC)C(c1ccc(Br)cc1)CC(=O)N2 (stereo not drawn)	5.2µM*	8%	6%	-4%
Cc1ccc(C(=O)Nc2ccc(NC(=O)c3cccs3)cc2)cc1[N+](=O)[O-]	13%	14%	0%	-5%
O=C(O)CSc1nnc(CSc2nc3ccccc3s2)n1-c1ccccc1	-1%	7%	5%	4%
NC(=O)c1nc[nH]c1C(=O)Nc1cccc(C(F)(F)F)c1	1%	44%	-6%	.
C=CCOc1cccc(CNc2cccc(C(=O)O)c2)c1	51%	92%	5%	-3%
Cn1c(=O)c2c(nc(CN3CCN(Cc4ccccc4)CC3)n2Cc2ccc(F)cc2)n(C)c1=O	?	7.4µM*	-1%	-2%
OCCN(Cc1ccccc1)C(=S)Nc1ccc(Cl)cc1Cl	37%	68%	-2%	.
CCCCNc1c(-c2cccc(-c3ccc(OC)cc3)c2)nc2ccc(C)cn12	3.7µM*	3.3µM*	0%	.
